Screening data deposited in PubChem by National Center for Advancing Translational Sciences (NCATS).
3T3 cytotox = cytotoxic compounds in NIH 3T3 cells. NIH 3T3 viability, CellTiter-Glo ATP luminescence, 48-72 h. Potency, µM (highest dose often 96.7 µM), for inactives: at the highest dose activity change, negative = cytotoxicity, hits mostly inhibitors. hit rate 4.3% among 94,000; further: on the % scale 0 is the no-effect control and ±100 the full control effect; nearly all actives have a fitted effect of over 55% in size
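Cytotoxicity is measured as loss of cellular ATP: NIH 3T3 cells (400/well) are exposed to compound for 48 or 72 hr at 37 °C, then CellTiter-Glo luminescence is imaged after 10 min at room temperature.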
HEK cytotox = kills HEK 293 cells; Potency, µM (highest dose often 115 µM), for the others: top-dose activity change, negative = cytotoxicity, most hits filed as inhibitors; hit rate 6.6% among 94,000; HEK 293 viability, ATP luminescence (CellTiter-Glo), 48-72 h; further: on the % scale 0 is the no-effect control and ±100 the full control effect; nearly all actives have a fitted effect of over 60% in size
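CellTiter-Glo luminescence (cellular ATP) was read after 48 or 72 hr of compound exposure at 37 degree Celsius. Cells were HEK 293 plated at 250 cells/well.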
hNpr1 antagonist = antagonists of human natriuretic peptide receptor Npr1; HEK293 hNpr1 GloSensor cGMP, ANP-stimulated luminescence; hit rate 1.6% among 76,000; P16066; Potency, µM (titrated, usually from 46.3 µM), for inactives: at the highest dose activity change, negative = inhibition, most hits filed as inhibitors; calls by dose curve; further: on the % scale 0 is the no-effect control and ±100 the full control effect; nearly all actives have a fitted effect of over 60% in size
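HEK293 cells stably expressing human Npr1 and cGMP GloSensor pGS-40F, loaded 2 h with 2% GloSensor reagent, given compound 30 min at room temperature. Luminescence read before and 20 min after 0.1 nM hNppA.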
Luciferase inh = Photinus pyralis luciferase inhibition | purified P. pyralis luciferase, luminescence, biochemical | Potency, µM (titrated, usually from 115 µM), hits mostly inhibitors | hit rate 2.5% among 76,000 | P08659; further: on the % scale 0 is the no-effect control and ±100 the full control effect; nearly all actives have a fitted effect of over 65% in size
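Luminescence read by CCD imager after adding enzyme (10nM final) to wells holding compound, titrated in qHTS. Substrates 10uM each D-luciferin and ATP; buffer 50mM Tris acetate pH 7.5, 10mM Mg acetate, Tween-20, BSA.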
NPR1 antag cnf = confirmation of human Npr1 natriuretic peptide receptor antagonists; AID 1347044; HEK293 hNpr1 cGMP GloSensor luminescence, ANP-stimulated; Potency, µM (doses to about 57.6 µM), for inactives: at the highest dose activity change, negative = inhibition, most hits filed as inhibitors; hit rate 76% among 1,400; shares compounds with hNpr1 antagonist; calls by dose curve; further: nearly all actives have a fitted effect of over 70% in size
Npr2 selectivity = selectivity test of Npr1 antagonists against human Npr2; shares compounds with hNpr1 antagonist; HEK293 hNpr2 GloSensor cGMP luminescence, CNP-stimulated; Potency, µM (titrated, usually from 57.6 µM), for the others: top-dose activity change, negative = inhibition, hits mostly inhibitors; hit rate 67% among 1,400; AID 1347046; calls by dose curve; further: nearly all actives have a fitted effect of over 70% in size
FLuc counter = counter-screen for Npr1 antagonists: firefly luciferase inhibitors; shares compounds with hNpr1 antagonist; purified FLuc enzyme, luminescence, Km substrate; Potency, µM (doses to about 57.6 µM), for the others: at the top dose activity change, negative = inhibition, hits mostly inhibitors; hit rate 0.7% among 1,400; AID 1347047; further: 0% is about no effect
GloSensor ctrl = counter-screen for Npr1 antagonists: GloSensor control cell line; shares compounds with hNpr1 antagonist; HEK293 GloSensor cGMP, SNP-stimulated, luminescence; Potency, µM (doses to about 57.6 µM), inactives show at the top dose activity change, negative = inhibition, hits mostly inhibitors; hit rate 69% among 1,400; AID 1347051; calls by dose curve; further: on the % scale 0 is the no-effect control and ±100 the full control effect; nearly all actives have a fitted effect of over 70% in size
Starred values were filed as active, the others as inactive; i = inactive; ? = inconclusive; nt = no result given; [ ] = dose if it differs, or a comment. Compounds with a hit are over-represented: about 11% of the library has one in this group of screens. Unless noted, the call rests on the fitted dose curve; in most records, active means well fitted curve in the direction sought with a large enough effect; inconclusive means small, poorly fitted or top-dose-only effect, or another doubt; inactive means no such curve, though single readings can be large; an effect the other way counts as inactive or inconclusive. Potency means the concentration at half of the fitted maximal effect.

SMILES	3T3 cytotox	HEK cytotox	hNpr1 antagonist	Luciferase inh	NPR1 antag cnf	Npr2 selectivity	FLuc counter	GloSensor ctrl
O=[S+]([O-])(Nc1ccccc1)c1ccc2c(c1)OCCN(Cc1ccncc1)C2	?	?	?	i	40µM*	35µM*	-2%[86.2 µM]	31µM*
Cc1ccc(-c2cc(N3CCCN(C(=O)c4ccc5c(c4)OCO5)CC3)n[nH]2)cc1C	?	?	-16%	i	nt	nt	nt	nt
O=C(Cc1ccc(F)cc1)N1CCC(Cc2nc(-c3ccc(F)cc3)no2)CC1	?	?	13µM*	i	14µM*	14µM*	3%	11µM*
O=S(=O)(N[C@H]1CO[C@H]2[C@@H]1OC[C@@H]2Nc1nccc(-c2ccc3c(c2)OCO3)n1)c1ccc2ccccc2c1	-48%	?	13µM*	i	24µM*	?	0%	?
COC[C@@H]1CN(Cc2c(OC)cccc2OC)C[C@H]1c1ccncc1	?	35µM*	6.3µM*	i	15µM*	15µM*	0%	14µM*
NC(=O)Cc1c[nH]c2ncc(-c3ccccc3C(F)(F)F)cc12	-28%[138 µM]	?	?	i	31µM*	?	-3%[86.2 µM]	35µM*
CC(=O)NC1(C)CCN(Cc2cccc(-c3ccccc3)c2)C1 (centres undefined)	-26%[138 µM]	?	1%[70.6 µM]	i	nt	nt	nt	nt
COCC(=O)N1CCC2(CC1)OC(=O)N(Cc1ccc(O)cc1)C2(C)c1ccccc1 (centres undefined)	?	i	4%[70.6 µM]	i	nt	nt	nt	nt
CC(=O)N1CC2(CCN(Cc3cccc(C(N)=O)c3)CC2)Cc2ccccc21	-11%	-16%	nt	nt	nt	nt	nt	nt
O=C(C1CCC1)N1CCC(n2cc(-c3nc(-c4ccccc4)no3)nn2)CC1	?	?	?	i	24µM*	24µM*	-12%	22µM*
Cc1cc(=O)n(CC(=O)Nc2ccccc2C)c(N2CCc3ccccc3C2)n1	?	?	?	i	?	-22%	2%	-27%
O=C1c2cnc(-c3ccncc3)nc2OCCN1Cc1ccc(F)cc1F	?	?	18µM*	i	31µM*	25µM*	-2%[86.2 µM]	22µM*
Cc1nn2c(c1-c1ccccc1OCc1ccccc1)N(Cc1ccc(C(=O)O)s1)CCC2	32µM*	35µM*	6.3µM*	i	5.4µM*	7.7µM*	-9%	6.1µM*
COc1ccc(-c2cc3nc4c(c(=O)n3[nH]2)CN(C(=O)Cc2ccccc2)CC4)cc1	-7%	3%	4%	?	nt	nt	nt	nt
COc1ccc(-c2ccc(C(=O)N3CCN(C(=O)C4CC4)CC3)cc2)nn1	-28%	-14%	nt	nt	nt	nt	nt	nt
CN(C)C(=O)c1ccnc(-c2nnc3ccc(NCCc4ccccc4)nn23)c1	-25%[138 µM]	?	-7%[70.6 µM]	i	nt	nt	nt	nt
COc1ccc(F)cc1-c1cccc(C(=O)NCCN[S+](C)(=O)[O-])c1	-29%	-12%	nt	nt	nt	nt	nt	nt
COc1ccc(C2=NOC3(CCN([S+](=O)([O-])c4cccc(OC)c4)C3)C2)cc1 (centres undefined)	?	28µM*	13µM*	i	24µM*	27µM*	0%	24µM*
